According to PubChem BioAssay (NCI):
Compounds without any hit were thinned out: in the full panel of roughly 79,000, 15% have a hit. Values without a mark were called inactive. Calls of active or inactive are those of the source. Rule as the data show it: active = growth inhibition above about 70%; inactive = the rest.

Experiments:
[1] = NCI Yeast Anticancer Drug Screen. Data for the rad50 strain (AID 155);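 also: 0% = growth of vehicle-only cultures of the same strain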; settings: S. cerevisiae rad50 strain growth inhibition; at 50.0 µM; active compounds read high
Summary of the method: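 Yeast carrying a defined DNA repair defect were exposed to test compounds, and growth was compared with vehicle-treated controls to give percent inhibition.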

[2] = NCI Yeast Anticancer Drug Screen. Data for the mec2-1 strain (AID 157); settings: S. cerevisiae mec2-1 strain, at 50.0 µM, active compounds read high
Summary of the method: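 Cells of the genetically defined mec2-1 yeast strain are incubated with test compound. Inhibition of growth is calculated against vehicle-treated controls.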

[3] = NCI Yeast Anticancer Drug Screen. Data for the sgs1 mgt1 strain (AID 161);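 also: 0% = growth of cultures given vehicle only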; settings: S. cerevisiae sgs1 mgt1 strain, at 50.0 µM, active compounds read high
Summary of the method: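 Test agents were incubated with a DNA-repair-mutant yeast strain. Growth was then read and compared against vehicle-treated controls.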

[4] = NCI Yeast Anticancer Drug Screen. Data for the cln2 rad14 strain (AID 165);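 also: 0% = growth equal to vehicle treated cultures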; settings: S. cerevisiae cln2 rad14 strain, at 50.0 µM, active compounds read high
Summary of the method: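 The screen exposed genetically defined yeast (cln2 rad14) to test compounds and scored growth inhibition relative to vehicle-treated controls.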

[5] = NCI Yeast Anticancer Drug Screen. Data for the bub3 strain (AID 167); settings: S. cerevisiae bub3 mutant strain, at 50.0 µM, active compounds read high
Summary of the method: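 Compounds were applied to a genetically altered yeast strain carrying a cell-cycle control defect. Growth inhibition was scored against vehicle-treated controls.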

[6] = NCI Yeast Anticancer Drug Screen. Data for the mlh1 rad18 strain (AID 175); settings: S. cerevisiae mlh1 rad18 strain growth inhibition; at 50.0 µM; active compounds read high
Summary of the method: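 Compound-treated yeast growth, normalised to vehicle controls. Strain bears defined DNA repair mutations.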

Compound: COc1ccc2[nH]cc(/C=C\[N+](=O)[O-])c2c1
- growth inhibition [1]: 6%
- growth inhibition [2]: -10.1%
- growth inhibition [3]: 32.4%
- growth inhibition [4]: 2.2%
- growth inhibition [5]: 7.65%
- growth inhibition [6]: 13.8%

Compound: C=C(Br)C[N+]12CN3CN(CN(C3)C1)C2
- growth inhibition [1]: -2%
- growth inhibition [2]: -6.55%
- growth inhibition [3]: 2.15%
- growth inhibition [4]: -6.95%
- growth inhibition [5]: 2.7%
- growth inhibition [6]: -17.2%

Compound: O=C1NC(=O)C(=Cc2ccco2)C(=O)N1
- growth inhibition [1]: -4.4%
- growth inhibition [2]: -26.4%
- growth inhibition [3]: -7.85%
- growth inhibition [4]: 5.65%
- growth inhibition [5]: -31.6%
- growth inhibition [6]: -3.3%

Compound: Nc1ccc(C(=O)O)c([As](O)O)c1
- growth inhibition [1]: -6.95%
- growth inhibition [2]: 8.55%
- growth inhibition [3]: -1%
- growth inhibition [4]: 4.35%
- growth inhibition [5]: -4.3%
- growth inhibition [6]: 0.65%

Compound: Fc1ccc(N=C=S)cc1
- growth inhibition [1]: -28.1%
- growth inhibition [2]: -20.2%
- growth inhibition [3]: -24.1%
- growth inhibition [4]: -9.8%
- growth inhibition [5]: -6.2%
- growth inhibition [6]: 2.2%

Compound: Cc1nc2ccccc2c(=O)n1-c1ccccc1F
- growth inhibition [1]: -10.6%
- growth inhibition [2]: -30.2%
- growth inhibition [3]: -19.8%
- growth inhibition [4]: 4.8%
- growth inhibition [5]: -20.9%
- growth inhibition [6]: -29.8%

Compound: COc1ccc(C)cc1C(CC(=O)O)CC(=O)N(CCCl)CCCl (configuration not stated)
- growth inhibition [1]: 39.6%
- growth inhibition [2]: -2.45%
- growth inhibition [3]: 6.05%
- growth inhibition [4]: 17.7%
- growth inhibition [5]: -1.95%
- growth inhibition [6]: 21.6%

Compound: c1cc(C2N3CCCN2CC3)ccn1 (configuration not stated)
- growth inhibition [1]: 10%
- growth inhibition [2]: -27.7%
- growth inhibition [3]: -34%
- growth inhibition [4]: -19.9%
- growth inhibition [5]: -2.35%
- growth inhibition [6]: -15.2%

Compound: O=[As](O)(O[As](=O)(O)c1ccccc1)c1ccccc1
- growth inhibition [1]: 24.4%
- growth inhibition [2]: 18.1%
- growth inhibition [3]: 17.1%
- growth inhibition [4]: 5%
- growth inhibition [5]: -0.05%
- growth inhibition [6]: 28.5%

Compound: Cc1ccc(P(=O)(O)O)cc1
- growth inhibition [1]: -10.9%
- growth inhibition [2]: -15.9%
- growth inhibition [3]: 12.1%
- growth inhibition [4]: 2.6%
- growth inhibition [5]: -2.2%
- growth inhibition [6]: -14.8%

Compound: Nc1ccc2c(c1)Cc1cc(N)ccc1-2
- growth inhibition [1]: 60.2%
- growth inhibition [2]: 15.3%
- growth inhibition [3]: 57%
- growth inhibition [4]: -3.75%
- growth inhibition [5]: 37%
- growth inhibition [6]: 12.1%

Compound: CC1=CP(=O)(OC(C)C)CC(C)=C1Cl (configuration not stated)
- growth inhibition [1]: 33.7%
- growth inhibition [2]: -6.9%
- growth inhibition [3]: -11.4%
- growth inhibition [4]: -9.55%
- growth inhibition [5]: -25.8%
- growth inhibition [6]: 20.8%

Compound: C[C@]12CC[C@H]3[C@@H](CC[C@H]4N(CCCl)CCC[C@]34C)[C@@H]1CC[C@@H]2O
- growth inhibition [1]: 15.9%
- growth inhibition [2]: 15.9%
- growth inhibition [3]: 46.5%
- growth inhibition [4]: 14.8%
- growth inhibition [5]: 69.2%
- growth inhibition [6]: 76.3% (active)

Compound: BrP(Br)(c1ccccc1)(c1ccccc1)c1ccccc1
- growth inhibition [1]: -1.6%
- growth inhibition [2]: -28.8%
- growth inhibition [3]: 17.1%
- growth inhibition [4]: 25.4%
- growth inhibition [5]: 10.7%
- growth inhibition [6]: -0.1%

Compound: [CH3][Sn]([CH3])([O]S(=O)c1ccc(Cl)cc1)[O]S(=O)c1ccc(Cl)cc1 (configuration not stated)
- growth inhibition [1]: 15.7%
- growth inhibition [2]: -9.3%
- growth inhibition [3]: -19.8%
- growth inhibition [4]: 14.7%
- growth inhibition [5]: -4.7%
- growth inhibition [6]: -11.1%

Compound: CC1CN1C1c2ccccc2CC1O (configuration not stated)
- growth inhibition [1]: 1.2%
- growth inhibition [2]: -13.2%
- growth inhibition [3]: -11.8%
- growth inhibition [4]: -15.4%
- growth inhibition [5]: -20.3%
- growth inhibition [6]: -8.95%

Compound: COc1cc(C=O)cc(OC)c1OC
- growth inhibition [1]: 1.45%
- growth inhibition [2]: -10.6%
- growth inhibition [3]: 5.25%
- growth inhibition [4]: -14.1%
- growth inhibition [5]: -7.1%
- growth inhibition [6]: -20.1%

Compound: NC1=C(c2nc(-c3cc4ccccc4oc3=O)cs2)C(c2ccco2)c2c(c3ccccc3oc2=O)O1 (configuration not stated)
- growth inhibition [1]: -3.15%
- growth inhibition [2]: -9.9%
- growth inhibition [3]: -21.4%
- growth inhibition [4]: -38.8%
- growth inhibition [5]: 4.1%
- growth inhibition [6]: -14.3%

Compound: CCP(c1ccccc1)c1ccccc1
- growth inhibition [1]: -0.4%
- growth inhibition [2]: 12.4%
- growth inhibition [3]: 13.1%
- growth inhibition [4]: 0.95%
- growth inhibition [5]: -40.8%
- growth inhibition [6]: -12%

Compound: C1CC[N+]2=C(C1)OCCC2
- growth inhibition [1]: 12.1%
- growth inhibition [2]: -2.15%
- growth inhibition [3]: 6.75%
- growth inhibition [4]: -17.2%
- growth inhibition [5]: -1.9%
- growth inhibition [6]: 4.25%

Compound: Clc1cc2nncc(N3CC3)c2cc1Cl
- growth inhibition [1]: -3.25%
- growth inhibition [2]: -24.4%
- growth inhibition [3]: -3.75%
- growth inhibition [4]: 9.95%
- growth inhibition [5]: -7.8%
- growth inhibition [6]: -21.4%

Compound: O=[As](c1ccccc1Br)(c1ccccc1Br)c1ccccc1Br
- growth inhibition [1]: 70%
- growth inhibition [2]: 19.2%
- growth inhibition [3]: 58.7%
- growth inhibition [4]: 13.4%
- growth inhibition [5]: 22.2%
- growth inhibition [6]: 20.9%

Compound: CCOP(=O)(CCN(C)C)OCC
- growth inhibition [1]: -6.45%
- growth inhibition [2]: 3.55%
- growth inhibition [3]: -4.4%
- growth inhibition [4]: -27.7%
- growth inhibition [5]: -7.9%
- growth inhibition [6]: -0.45%

Compound: CC1CC(O)C(=O)C(O[C@@H]2C[C@@H]3CC[C@@H]4[C@H](CC[C@]5(C)C(C6=CC(=O)OC6)CC[C@]45O)[C@@]3(C=O)C[C@H]2O)O1 (some centres not stated)
- growth inhibition [1]: 7.95%
- growth inhibition [2]: 8.5%
- growth inhibition [3]: -8.1%
- growth inhibition [4]: -2.6%
- growth inhibition [5]: -12.8%
- growth inhibition [6]: -42.9%

Compound: C1C[N-]CC[N-]1.C1C[N-]CC[N-]1.N#CS.[Ni+2]
- growth inhibition [1]: 5.1%
- growth inhibition [2]: 5.65%
- growth inhibition [3]: 1.4%
- growth inhibition [4]: -11.9%
- growth inhibition [5]: 7.6%
- growth inhibition [6]: -5.4%

Compound: O=[As](O)(O)c1cccc(O)c1
- growth inhibition [1]: -6.8%
- growth inhibition [2]: -7.25%
- growth inhibition [3]: -8.65%
- growth inhibition [4]: 3.7%
- growth inhibition [5]: 9.25%
- growth inhibition [6]: -16.1%

Compound: O=C(CP(=O)(O)O)c1cccs1
- growth inhibition [1]: -10.6%
- growth inhibition [2]: -10.3%
- growth inhibition [3]: -28%
- growth inhibition [4]: -10.8%
- growth inhibition [5]: -17.8%
- growth inhibition [6]: -18.9%

Compound: COc1cc(C2c3cc4c(cc3OC3(OC)COC(=O)C23)OCO4)cc(OC)c1OC(C)=O (configuration not stated)
- growth inhibition [1]: -8.95%
- growth inhibition [2]: 0.45%
- growth inhibition [3]: -2.05%
- growth inhibition [4]: -6.9%
- growth inhibition [5]: -24.6%
- growth inhibition [6]: 8.1%

Compound: O=C(NCCN1CCOCC1)c1cc(N(CCCl)CCCl)c([N+](=O)[O-])cc1[N+](=O)[O-]
- growth inhibition [1]: 15.8%
- growth inhibition [2]: 7.45%
- growth inhibition [3]: 16.6%
- growth inhibition [4]: 23.6%
- growth inhibition [5]: 33.1%
- growth inhibition [6]: 27.9%

Compound: CC(=O)c1ccccc1N=Nc1ccc(N(CCCl)CCCl)cc1C
- growth inhibition [1]: 13.5%
- growth inhibition [2]: 19.7%
- growth inhibition [3]: 12.9%
- growth inhibition [4]: 0.95%
- growth inhibition [5]: 20.5%
- growth inhibition [6]: 31.4%

Compound: C=CCNC(=O)C(Br)C(C)C (configuration not stated)
- growth inhibition [1]: -9.8%
- growth inhibition [2]: -40.8%
- growth inhibition [3]: -10.6%
- growth inhibition [4]: 22.9%
- growth inhibition [5]: -26.9%
- growth inhibition [6]: -8.2%

Compound: O=C1CN=C(c2ccccc2)c2cc(Cl)ccc2N1
- growth inhibition [1]: -4.7%
- growth inhibition [2]: 11.9%
- growth inhibition [3]: 3.35%
- growth inhibition [4]: 16.1%
- growth inhibition [5]: 8.55%
- growth inhibition [6]: 32.2%

Compound: CC(C)c1cccc(C(C)C)c1O
- growth inhibition [1]: 22.2%
- growth inhibition [2]: 26%
- growth inhibition [3]: -21.9%
- growth inhibition [4]: 3.5%
- growth inhibition [5]: 10.9%
- growth inhibition [6]: 12.9%

Compound: CN(CCC#N)c1ccc(C=C(C#N)C#N)cc1
- growth inhibition [1]: 7.25%
- growth inhibition [2]: 11.3%
- growth inhibition [3]: 7.65%
- growth inhibition [4]: 8.05%
- growth inhibition [5]: 24.7%
- growth inhibition [6]: 5.65%

Compound: COc1cc(O)c([N+](=O)[O-])cc1[N+](=O)[O-]
- growth inhibition [1]: -6.4%
- growth inhibition [2]: 0.35%
- growth inhibition [3]: -2.9%
- growth inhibition [4]: 0%
- growth inhibition [5]: 18.9%
- growth inhibition [6]: 5.05%

Compound: OC12CCC[N+]1(Cc1ccccc1)CCC2 (configuration not stated)
- growth inhibition [1]: 9.25%
- growth inhibition [2]: -9.75%
- growth inhibition [3]: -7.9%
- growth inhibition [4]: 2.85%
- growth inhibition [5]: -0.55%
- growth inhibition [6]: -18.1%

Compound: COC(=O)c1ccccc1N
- growth inhibition [1]: 13.5%
- growth inhibition [2]: 1.95%
- growth inhibition [3]: -0.55%
- growth inhibition [4]: -29.5%
- growth inhibition [5]: -2.9%
- growth inhibition [6]: -6.75%

Compound: CN(C)C(=O)Oc1cc(O)cc([N+](=O)[O-])c1
- growth inhibition [1]: -5.45%
- growth inhibition [2]: -11.1%
- growth inhibition [3]: -10.8%
- growth inhibition [4]: -6.35%
- growth inhibition [5]: 24.1%
- growth inhibition [6]: -28.1%

Compound: CN/N=C(/CCN1CCCC1)CC(c1ccccc1)c1c(O)c2ccccc2oc1=O (configuration not stated)
- growth inhibition [1]: 35.5%
- growth inhibition [2]: 9%
- growth inhibition [3]: 29.6%
- growth inhibition [4]: 35.2%
- growth inhibition [5]: 31.5%
- growth inhibition [6]: 37.4%

Compound: c1ccc2c(c1)sc1ccccc12
- growth inhibition [1]: 15.5%
- growth inhibition [2]: -13.7%
- growth inhibition [3]: 16.9%
- growth inhibition [4]: -29.4%
- growth inhibition [5]: -8.6%
- growth inhibition [6]: 15.2%

Compound: C[As+](c1ccccc1)(c1ccccc1)c1cccc2ccccc12
- growth inhibition [1]: 10.2%
- growth inhibition [2]: 38.9%
- growth inhibition [3]: 21.2%
- growth inhibition [4]: -10.1%
- growth inhibition [5]: 26.1%
- growth inhibition [6]: 34.3%

Compound: S=C(Nc1ccccc1)N1CC1
- growth inhibition [1]: -7.85%
- growth inhibition [2]: -22.3%
- growth inhibition [3]: -19.9%
- growth inhibition [4]: -11.9%
- growth inhibition [5]: -6.15%
- growth inhibition [6]: -17.4%
